nsP2pro inh: blocks chikungunya virus nsP2 protease peptide cleavage. AID 1964107. FRET peptide cleavage, nsP2pro, fluorescence 1 h. 31,000 compounds, 1.1% hits. Potency, µM (titrated, usually from 24.9 µM), for inactives: top-dose activity change, negative = inhibition, actives largely listed as inhibitors; note: nearly all actives have a fitted effect of over 60% in size
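FRET cleavage of 2.5 uM peptide 2 by 150 nM CHIKV protease domain at pH 8.0 (Tris, Tween 20). Compounds at 7 concentrations (up to 25 uM) preincubated 15 min. Fluorescence read after 1 h at room temperature.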
nsP2 cell sec: secondary cell-based test for CHIKV nsP2 protease inhibitors | shares compounds with nsP2pro inh | cell-based CHIKV nsP2 protease reporter assay | Potency, µM (doses to about 51.1 µM), without a hit: at the top dose activity change, negative = inhibition, hits mostly inhibitors | 450 compounds, 10% hits | AID 1964100; note: nearly all actives have a fitted effect of over 70% in size
CHIKV NSP2 FL: selectivity test for CHIKV nsP2 protease inhibitors: full-length NSP2 | shares compounds with nsP2pro inh | Full-length CHIKV NSP2 protease enzymatic counterscreen | Potency, µM (highest dose often 50.7 µM), without a hit: at the highest dose activity change, negative = inhibition, actives largely listed as inhibitors | 410 compounds, 39% hits | AID 1964101; note: nearly all actives have a fitted effect of over 65% in size
Furin counterscr: inhibits human furin in a CHIKV nsP2 protease selectivity counterscreen; 410 compounds, 6% hits; Recombinant human furin enzymatic counterscreen, fluorogenic substrate; shares compounds with nsP2pro inh; Potency, µM (highest dose often 50.6 µM), for inactives: top-dose activity change, negative = inhibition, most hits filed as inhibitors; AID 1964102
NS23 peptide cs: blocks CHIKV nsP2 protease cleavage of endogenous NS2/3 peptide; shares compounds with nsP2pro inh; 410 compounds, 34% hits; AID 1964103; Purified CHIKV nsP2 protease, endogenous NS2/3 peptide cleavage; Potency, µM (series often up to 51 µM), without a hit: at the highest dose activity change, negative = inhibition, most hits filed as inhibitors; note: nearly all actives have a fitted effect of over 55% in size
Papain cs: inhibits papain in a CHIKV nsP2 protease selectivity counterscreen; Potency, µM (titrated, usually from 51 µM), for the others: at the top dose activity change, negative = inhibition, usual class: inhibitors; purified papain protease activity, enzymatic inhibition; shares compounds with nsP2pro inh; 410 compounds, 5% hits
nsP2pro conf qHTS: CHIKV nsP2 protease inhibition, confirmatory qHTS | shares compounds with nsP2pro inh | CHIKV nsP2 protease enzymatic activity, qHTS | Potency, µM (titrated, usually from 25.5 µM), inactives show at the top dose activity change, negative = inhibition, most hits filed as inhibitors | 410 compounds, 43% hits | AID 1964105; note: nearly all actives have a fitted effect of over 75% in size
HCV NS3 4A cs: HCV NS3/4A protease inhibition, counterscreen; shares compounds with nsP2pro inh; HCV NS3/4A protease biochemical counterscreen; Potency, µM (series often up to 50.9 µM), hits mostly inhibitors; 410 compounds, 20% hits; AID 1964106; note: nearly all actives have a fitted effect of over 55% in size
Numbers without * were called inactive; i = inactive; ? = inconclusive; [ ] = dose if it differs, or a comment. Shown is part of a subset that was picked to be rich in hits. Calls come from the whole dose curve. % is set by controls: 0 for no effect and ±100 for the full control effect; potency is the fitted concentration of half-maximal effect.

SMILES	nsP2pro inh	others
CCOC(=O)C(Cc1ccccc1)NC(=O)Cn1nnc(-c2ccc(C)cc2)n1 (stereo unspecified)	-19.6%
CCCCN1[C@@H]2CC[C@H]1CC(OC(c1ccc(F)cc1)c1ccc(F)cc1)C2 (stereo partly specified)	27.6%
Cc1ccsc1CN(C)c1ncnc2ccc(-c3ccc(CO)o3)cc12	10µM*	nsP2 cell sec=25.9µM*;CHIKV NSP2 FL=?;Furin counterscr=-8.7%;NS23 peptide cs=?;Papain cs=-8.3%;nsP2pro conf qHTS=2.8%;HCV NS3 4A cs=23.1µM*
O=C(CCCCSc1nnc(-c2cccc3ccccc23)o1)Oc1ccc(F)cc1	i
CC#CC(=O)N1CC[C@@H](n2c(=O)n(-c3ccc(Oc4ccccc4)cc3)c3c(N)ncnc32)C1	-1.7%
CN1CCN(c2ncc3c(n2)CCN(Cc2ccc(Br)s2)C3)CC1	?	nsP2 cell sec=?;CHIKV NSP2 FL=18.3µM*;Furin counterscr=-8.7%;NS23 peptide cs=?;Papain cs=5.1%;nsP2pro conf qHTS=?;HCV NS3 4A cs=11.6µM*
COC(=O)C[C@H]1C(C)(C)[C@H](OC(=O)c2ccccc2)C2CC3=C4CC(=O)O[C@@H](c5ccoc5)[C@]4(C)CCC3[C@@]1(C)C2=O (stereo partly specified)	-18.1%[10 µM]
CCCSc1oc(-c2cccs2)nc1S(=O)(=O)c1ccc(C)cc1	-23.3%
O=C(O)c1ccc(-n2cccc2/C=C2\SC(=O)N(Cc3ccc(F)cc3)C2=O)cc1	i
CC(=O)Nc1sc2c(c1-c1ccc3nc[nH]c3c1)CCNC2	i
N#CN1CCC[C@@H](n2nc(-c3ccc(Oc4ccc(F)cc4F)cc3)c(C(N)=O)c2N)C1	?	nsP2 cell sec=-10.1%;CHIKV NSP2 FL=18.3µM*;Furin counterscr=-9.2%;NS23 peptide cs=?;Papain cs=?;nsP2pro conf qHTS=7.11µM*;HCV NS3 4A cs=i
Cc1ccc(NS(=O)(=O)c2cc3c(cc2N(C)CCN(C)C)NC(=O)CC3)cc1C	0.5%
CCCCN(CC)c1nc(C)nc2c1c(C)cn2-c1c(C)cc(C)cc1C	-3.4%
COc1ccc(NC(=O)c2c(NC(=O)c3ccncc3)sc3c2CCC(C(C)(C)C)C3)cc1 (stereo unspecified)	-18.3%
Cc1ccc(-n2nc(C)c([C@H]3C=C[C@@H](OC(=O)Nc4ccc(C(C)C)cc4)C3)c2C)cc1Cl	0.1%
CS(=O)(=O)c1ccc(Oc2cc(F)cc(C#N)c2)c2c1[C@H](O)[C@H](F)[C@@H]2F	-6.6%
C[C@]12CCC[C@](C)(C(=O)O)C1CCC13C=C(CO)C(CCC12)C3 (stereo partly specified)	-8.1%
Cc1occc1C(=O)N1CCC(CCC(=O)N2CCN(c3ccccc3)CC2)CC1	0.0%
COc1cccc([C@@H]2CCN(Cc3[nH]c4ccccc4c3C)C[C@H]2O)c1	-2.9%
C=C[C@@H]1C[C@]1(NC(=O)[C@@H]1C[C@@H](Oc2ncc(OC)c3ccc(Cl)cc23)CN1C(=O)[C@@H](NC(=O)OC(C)(C)C)C(C)(C)C)C(=O)NS(=O)(=O)C1CC1	-14.1%
Cc1[nH]cnc1CN1CCc2nc(C(=O)NCCOc3ccccc3)oc2CC1	i
Cc1ccc(-n2c(=O)ccc(=O)n2CC(=O)N(C)C(C)c2ccco2)cc1 (stereo unspecified)	-5.6%
O=C(CC1CCCCC1)N1CC(n2cc(COCC3CC3)nn2)C1	-5.8%
C=C(C)C(=O)O[C@H]1[C@@H]2[C@H](C)C(=O)O[C@@H]2C[C@@H](C)[C@@H]2C=CC(=O)[C@]21C	7.3%
COC(=O)[C@H](O)[C@H]1C(C)(C)[C@H](OC(C)=O)[C@@]2(O)C(=O)[C@]1(C)C1CC[C@]3(C)C(CC(=O)O[C@H]3c3ccoc3)[C@]13O[C@@H]32 (stereo partly specified)	?	nsP2 cell sec=-0.4%[17.6 µM];CHIKV NSP2 FL=?;Furin counterscr=-4.1%[17.3 µM];NS23 peptide cs=3.7%[17.2 µM];Papain cs=-7.9%[17.2 µM];nsP2pro conf qHTS=-13.8%[8.62 µM];HCV NS3 4A cs=?
SMILES	nsP2pro inh	others
COc1c(C(C)C)c(O)c(O)c2c1C(OC)[C@H]1OC(=O)[C@@]23CCCC(C)(C)[C@H]13 (stereo partly specified)	-5.0%
CCOC(=O)c1cnn(-c2ccc(NC(=O)C(Cl)=C(Cl)Cl)cc2)c1C(F)(F)F	-0.9%
CCC[C@@H]1CN(C(=O)CNS(=O)(=O)c2cccs2)C[C@H]1NC(C)=O	-7.6%
COc1cccc(CNc2ccc(S(=O)(=O)Nc3nccs3)cc2)c1OC	i
C=C1CCC2C(C(C)(C)O)CCC2(C)CC(O)C(=C)CCC1O (stereo unspecified)	3.9%
O=C(O)C(=O)Nc1cccc(-c2nn[nH]n2)c1	?	nsP2 cell sec=0.1%;CHIKV NSP2 FL=?;Furin counterscr=-7.0%;NS23 peptide cs=?;Papain cs=-6.0%;nsP2pro conf qHTS=10µM*;HCV NS3 4A cs=?
O=C(NC1CCCCC1)O[C@@H]1CO[C@H]2[C@@H]1OC[C@@H]2NS(=O)(=O)c1ccc(Cl)cc1	-20.9%
O=C(CCc1cc2n(n1)CCCNC2)N1CCCN(c2ccncc2)CC1	13.0%
C/C=C1\[C@H](O[C@@H]2O[C@H](CO)[C@@H](O)[C@H](O)[C@H]2O)OC=C(C(=O)OCCc2ccc(O)cc2)[C@H]1CC(=O)OCCc1ccc(O)cc1	16.9%[10 µM]
COc1ccc(S(=O)(=O)N2C[C@@H]3C[C@H](C2)c2c(NC(=O)c4ccccc4)ccc(=O)n2C3)cc1	3.7%
CC(C)(C)c1ccc(-c2nc3ccccc3[nH]2)cc1	3.6%
CCN(Cc1sccc1C)c1ncnc2ccc(-c3ccc4c(c3)OCO4)cc12	i
C[N+](C)(C)CC(O)CC(=O)O (stereo unspecified)	-5.4%
CC(=O)OC1CC(O)C(C)(C)C2CC(OC(C)=O)C3(C)C(CCC4(C)C(c5ccoc5)C(=O)C5OC543)C12C (stereo unspecified)	-27.0%[10 µM]
O=C(CCCCCCSc1ccc2ccccc2c1)NO	29.4%
C=C(CCO)C(=O)OCC1OCC(OC(=O)C(=C)CCO[C@@H]2O[C@H](COC(=O)C(=C)CCO[C@@H]3O[C@H](CO)[C@@H](O)[C@H](O)[C@H]3O)[C@@H](O)[C@H](O)[C@H]2O)C(O)C1O (stereo partly specified)	-5.8%[10 µM]
O=C1NC(Cc2c[nH]c3ccccc23)C(=O)NC1Cc1c[nH]c2ccccc12 (stereo unspecified)	6.1µM*	nsP2 cell sec=-1.4%[33.5 µM];CHIKV NSP2 FL=-15.4%[33.5 µM];Furin counterscr=-4.7%[33.5 µM];NS23 peptide cs=-20.6%[33.5 µM];Papain cs=?;nsP2pro conf qHTS=-39.3%[16.7 µM];HCV NS3 4A cs=i
CCN(CC)CCCNc1sc(S(=O)(=O)c2ccccc2)nc1S(=O)(=O)c1ccc(Cl)cc1	30.5%
O=C(O)c1ccc(-n2cccc2/C=C2\SC(=O)N(Cc3ccc(Cl)cc3)C2=O)cc1	i
C=CC(C)(C)c1[nH]c2ccccc2c1C1=C(O)C(=O)C(c2c[nH]c3c(CC=C(C)C)cccc23)=C(O)C1=O	?	nsP2 cell sec=19.0%;CHIKV NSP2 FL=32.1%;Furin counterscr=-11.9%;NS23 peptide cs=i;Papain cs=2.59µM*;nsP2pro conf qHTS=120.6%;HCV NS3 4A cs=4.11µM*
Cn1cccc1-c1noc(C2CCN(C(=O)CCCc3ccccc3)C2)n1 (stereo unspecified)	i
